Each structure is given as a SMILES string. Among all 350,000 compounds or so, about 5,500 (1.6%) were called active.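 Rule for the calls: active = significant combined selectivity score with lowered wild-type GFP, culture density cut under 30%, mutant RFP and density less affected; inactive = any of these conditions unmet.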 The sample as a whole holds a higher share of actives than the screen did.

The assay is described as follows: reduced GFP signal of wild-type E. coli, primary screen, bacterial rRNA inhibitor project, GFP/RFP fluorescence, OD600, single point (AID 720706). The note with it: E. coli WT GFP vs humanized-ribosome RFP mutants, 24 h; GFP signal change (wild-type ribosome): stronger effect = lower value, DMSO median 0, no signal -100; OD600 change: measured here: OD600 growth, DMSO median 0, no signal -100; RFP signal change: measured here: RFP humanized mutant strains, DMSO median 0, no signal -100, concentration not given here.
For the compound `Cn1c(SCC(=O)Nc2nccs2)nnc1-c1cccnc1`, the GFP signal change (wild-type ribosome) was 11.6% (inactive), the OD600 change amounted to 16.8% and the RFP signal change was -1.48%.
In the case of `O=C(OCC(=O)c1cccs1)c1ccc([N+](=O)[O-])o1`, the GFP signal change (wild-type ribosome) was 9.6% (inactive), the OD600 change stood at 5.51% and the RFP signal change is 1.76%.
For `COc1cccc(CNC(=O)[C@H]2CCCN2C(=O)[C@H]2CCCN2C(=O)c2ccc(F)cc2)c1`, the GFP signal change (wild-type ribosome) is 2.11% (inactive), the OD600 change turned out to be 11.4% and the RFP signal change was determined as -3.48%.
For `COc1cccc(NC(=O)N[C@H]2C=C[C@@H](CC(=O)Nc3ccc(-c4ccccc4)cc3)O[C@@H]2CO)c1`, the GFP signal change (wild-type ribosome) is -12.2% (inactive), the OD600 change came out at -10.6% and the RFP signal change is 2.22%.
As to `CN(C)CC(=O)N1[C@H](C#N)[C@H](c2ccccc2-c2cccc(C(=O)N(C)C)c2)[C@@H]1CO`, the GFP signal change (wild-type ribosome) is 3.14% (inactive), the OD600 change was 9.94% and the RFP signal change was determined as -2.26%.
As for `COc1ccccc1S(=O)(=O)N[C@@H]1C=C[C@H](CC(=O)N2CCN(C)CC2)O[C@@H]1CO`, the GFP signal change (wild-type ribosome) was 3.92% (inactive), the OD600 change was 11.8% and the RFP signal change is -3.5%.
For `Cc1noc(C)c1S(=O)(=O)Nc1ccc2c(c1)C(=O)N([C@@H](C)CO)C[C@@H](C)[C@@H](CN(C)C)O2`, in that order: 5.72% (inactive), -2.97% and -0.906%.
Turning to `O=C(COC(=O)c1ccc([N+](=O)[O-])o1)NC12CC3CC(CC(C3)C1)C2`, the GFP signal change (wild-type ribosome) is -30.1% (active), the OD600 change is 9.91% and the RFP signal change was 3.52%.
As to `COC(=O)C1=C(C)N(Cc2ccc(C(F)(F)F)cc2)C(=NCc2ccc(C(F)(F)F)cc2)NC1c1cccc(Cl)c1` (centres undefined), the GFP signal change (wild-type ribosome) was -29.5% (active), the OD600 change is -8.48% and the RFP signal change was 10.4%.
In the same order, the values of `COc1ccccc1NC(=O)N[C@H]1CC[C@@H](CC(=O)NCc2ccc(Cl)c(Cl)c2)O[C@H]1CO` are -9.75% (inactive), -22.7% and 1.88%.
For the compound `N#Cc1ccc(-c2ccc([C@H]3[C@H](CO)N4C(=O)CN(C(=O)Cc5ccccc5)C[C@@H]34)cc2)cc1`, the GFP signal change (wild-type ribosome) was -1.02% (inactive), the OD600 change is -2.88% and the RFP signal change is -0.285%.
With `C[C@@H]1CCCCO[C@@H](CN(C)C(=O)Nc2ccc(F)cc2)[C@H](C)CN([C@@H](C)CO)C(=O)c2cc(NS(C)(=O)=O)ccc2O1`, the GFP signal change (wild-type ribosome) is -0.965% (inactive), the OD600 change is -0.127% and the RFP signal change is 0.106%.
In the same order, the values of `O=C(NCC[C@H]1CC[C@@H](NC(=O)c2ccncc2)[C@@H](CO)O1)Nc1ccc(Cl)cc1` are -17.2% (inactive), -25.9% and -0.789%.
In the same order, the values of `Cc1ccccc1S(=O)(=O)NC(=O)C1(C)CCN1C(=O)C1(c2ccc(Cl)cc2)CC1` (centres undefined) are -15.3% (active), 13% and 7.67%.
In the case of `CN1c2ccc(-c3ccccc3)cc2[C@@H]2[C@@H](CCN2C(=O)NC2CCCC2)[C@H]1CO`, the GFP signal change (wild-type ribosome) is -26.6% (inactive), the OD600 change is -47.4% and the RFP signal change is 16.9%.
In the same order, the values of `Cc1cccc(NC(=O)c2ccc(S(=O)(=O)N(C)c3ccccc3)cc2)n1` are -16.8% (active), -25% and 1.23%.
For the compound `Cc1ccccc1NC(=O)c1cc(S(=O)(=O)Nc2cccc(C(=O)O)c2)ccc1Cl`, the GFP signal change (wild-type ribosome) is 9.89% (inactive), the OD600 change was 8.39% and the RFP signal change turned out to be -0.677%.
As to `COc1ccc2c3c(n(C)c2c1)[C@@H](CO)N(C(C)=O)CC31CCN(Cc2ccc(Cl)cc2)CC1`, the GFP signal change (wild-type ribosome) was -1.69% (inactive), the OD600 change came to -3.51% and the RFP signal change was 1.83%.
In the same order, the values of `COc1ccc(/C=C/C(=O)Nc2cccnc2)cc1OC` are -20.8% (active), -6.64% and -4.77%.
For `Cc1ccccc1CN1C(=O)CSCC1(C)C(=O)Nc1c(C)cccc1C` (centres undefined), in that order: -3.76% (inactive), 8.15% and 2.11%.
Regarding `O=C(NC1CCCCC1)N1CC2(C1)[C@H](c1ccccc1)[C@@H](CO)N2S(=O)(=O)Cc1ccccc1`, the GFP signal change (wild-type ribosome) was -0.158% (inactive), the OD600 change was -18.2% and the RFP signal change turned out to be 1.15%.
For `O=C(COC(=O)c1ccc(Br)o1)NC12CC3CC(CC(C3)C1)C2`, in that order: -10.7% (inactive), -7.12% and 2.74%.
For `CCOc1cc(/C=C2\SC(N3CCCCC3)=NC2=O)ccc1O`, in that order: -19.3% (inactive), -20.3% and 8.23%.
For `CC(C)(C)C(=O)/C(C#N)=C/c1ccc(O)cc1`, in that order: 19.8% (inactive), 5.69% and -9.62%.
Consider `CO[C@@H]1CN(C)C(=O)c2ccc(NC(C)=O)cc2OC[C@@H](C)N(CC2CC2)C[C@H]1C`, for which the GFP signal change (wild-type ribosome) is 2.26% (inactive), the OD600 change amounted to -1.92% and the RFP signal change is 1.24%.
For the compound `CNC[C@H]1Oc2ccc(NC(=O)NC(C)C)cc2C(=O)N(C)C[C@@H]1C`, the GFP signal change (wild-type ribosome) was 4.42% (inactive), the OD600 change is 7.25% and the RFP signal change was 0.095%.
On to `COc1ccc(S(=O)(=O)Nc2ccc3cn[nH]c3c2)cc1[N+](=O)[O-]`, for which the GFP signal change (wild-type ribosome) is 3.58% (inactive), the OD600 change was 9.25% and the RFP signal change was -2.09%.
Take `CCCNC(=O)N(C)C[C@H]1Oc2ncc(-c3cccc(C#N)c3)cc2C(=O)N([C@@H](C)CO)C[C@@H]1C`: the GFP signal change (wild-type ribosome) is 6.13% (inactive), the OD600 change is 2.48% and the RFP signal change is 4.15%.
For `CN1CCN(C(=O)C[C@H]2CC[C@@H]3[C@H](COC[C@@H](O)CN3CC3CCCC3)O2)CC1`, in that order: -1.31% (inactive), 7.95% and -2.61%.
For `Cc1ccc(S(=O)(=O)N(C)C[C@H]2Oc3c(NS(=O)(=O)c4cn(C)cn4)cccc3C(=O)N([C@@H](C)CO)C[C@H]2C)cc1`, in that order: 4.44% (inactive), 5.92% and -0.801%.
For `COc1ccc2oc(C(=O)NCc3ccco3)c(C)c2c1`, in that order: -31.1% (active), -11.6% and 2.2%.
In the case of `Cc1ccccc1-c1ccc([C@H]2[C@@H](CO)N3C(=O)CN(C(=O)c4cccnc4)C[C@@H]23)cc1`, the GFP signal change (wild-type ribosome) was 3.51% (inactive), the OD600 change amounted to 8.18% and the RFP signal change was -0.0435%.
In the case of `Cc1ccc2cc(/C=N/Nc3ccc(C(=O)O)cc3)c(Cl)nc2c1`, the GFP signal change (wild-type ribosome) is 8.25% (inactive), the OD600 change was determined as -7.45% and the RFP signal change is 2.99%.

The values above are taken from PubChem BioAssay AID720706 (Broad Institute, 2013).
